# Rows were chosen to be rich in hits. Some 8.6% of all compounds tested hit in one or more screens of this group.
# Lassa entry – qHTS for Inhibitors of binding or entry into cells for Lassa Virus. Lassa virus pseudotyped entry inhibition, cell-based qHTS. Potency, µM (top dose mostly 49.2 µM), for the others: at the highest dose activity change, negative = inhibition, usual class: inhibitors. hit rate 4.1% among 18,000. AID 720533, 2013
# Marburg entry – qHTS for Inhibitors of binding or entry into cells for Marburg Virus. hit rate 6.5% among 18,000. Potency, µM (doses to about 49.2 µM), for inactives: top-dose activity change, negative = inhibition, actives largely listed as inhibitors. Marburg virus pseudotype entry/binding inhibition, cell-based
# An asterisk follows results filed as active; ? = inconclusive; . = no result shown; [ ] = dose if it differs, or a comment. The call rests on the fitted dose curve; tested in HEK293 cells. On the % scale 0 is the no-effect control and ±100 the full control effect; potency means the concentration at half of the fitted maximal effect.
SMILES,Lassa entry,Marburg entry
CC(CCN1CCCc2nc(C)c(C)cc21)=NOC[C@@H](C)[C@H](OCc1ccccc1)C(C)C,14%[8.59 µM],-24%[8.59 µM]
COc1cc(CN2CCOc3ccc(CN4CCC(O)(c5cccnc5)CC4)cc3C2)cc(OC)c1,-18%,11µM*
Cc1[nH]c(/C=C2/C(=O)Nc3ccc(S(=O)(=O)Cc4c(Cl)cccc4Cl)cc32)c(C)c1C(=O)N1CCCC1CN1CCCC1 (centres undefined),-4%,14µM*
c1ccc2c(c1)CCCc1cc(NCCN3CCOCC3)nnc1-2,24%[17.8 µM],5%[17.8 µM]
CCCCCCCc1cc2ccc(F)cc2c2c(C(=O)OC)c(C(=O)OC)c(C(=O)OC)n12,-5%[8.59 µM],?
CC(CCC(=O)OC[C@H]1O[C@H](C#Cc2ccccc2)C=C[C@H]1Oc1ccc(C)cc1)=NO[C@H](C)c1cn([C@@H]2COC[C@@H]2O)nn1,.,0%[8.59 µM]
O=C(O)COc1ccccc1/C=N/NC(=O)c1ccncc1,-3%,15%
COc1cc(NS(C)(=O)=O)ccc1Nc1c2ccccc2nc2ccccc12,3.2µM*,?
CCOC(=O)[C@@]1([C@@H](NC(=O)OC)c2ccco2)CCCC1=O,-4%[8.59 µM],-9%[8.59 µM]
C[C@@H]1CC[C@H]2C(=O)N(Cc3ccc(Cl)cc3)C[C@H](O)CN2[C@@H]1c1ccc(Br)cc1,-8%[8.59 µM],29%[8.59 µM]
O=C(NCCCN1CCCCCC1)[C@@H](c1ccccc1)C1CCCCC1,?,13µM*
O=C(c1ccc(Cn2cnnn2)cc1)N1CCOc2ccc(C(O)C3CCCCC3)cc2C1 (centres undefined),?,-25%
FC(F)(F)c1ccc(-c2nc(-c3ccccc3)oc2NCc2ccccc2)cc1,?,-7%[8.59 µM]
CCCCCCCCC(=O)NCc1ccc(O)c(OC)c1,0%,5%
O=C1CC[C@@]2(O)[C@H]3Cc4ccc(O)c5c4[C@@]2(CCN3CC2CC2)[C@@H]1O5,8%,11%
CNCCCC1c2ccccc2C=Cc2ccccc21,?,7.1µM*
CCCCCCCCCCCCOCCOCCOCCOCCO,-15%,-48%
COc1cc2c(Nc3ccc(NC(=O)c4ccccc4)cc3)ncnc2cc1OCCCN1CCOCC1,10%,?
COCCN1C(=O)C2=C(C1=O)C1N(C)c3ccccc3[C@@]13C[C@@H](CO)N=C3N2 (some centres undefined),18%[8.59 µM],25%[8.59 µM]
OC1(c2ccc(Cl)cc2)CCN(Cc2c[nH]c3ccccc23)CC1,?,8.9µM*
CCCCCCC[N+](CC)(CC)CCCCc1ccc(Cl)cc1,5µM*,?
CNc1ccnc(-c2ccccc2CN(C)C)n1,4%,-5%
COC1=C2C[C@H](C)C[C@H](OC)[C@H](O)[C@@H](C)/C=C(/C)[C@H](OC(N)=O)[C@@H](OC)/C=C\C=C(\C)C(=O)NC(=CC1=O)C2=O,5%,23%
CC(=O)Oc1ccc2c(c1OC(C)=O)OCC1(O)Cc3c(cc(OC(C)=O)c(OC(C)=O)c3OC(C)=O)C21 (centres undefined),-19%,7.9µM*
OCCOCCN1CCN(Cc2cccc(Oc3ccccc3)c2)CC1,0%,-28%
SMILES,Lassa entry,Marburg entry
COC(=O)C1C[C@@]23C(=NN=C(SC)C2N(C)c2ccc(OC)cc23)N1C(C)=O (some centres undefined),.,-33%[8.59 µM]
O=C(c1cccs1)N1C[C@H](O)[C@H](n2cc(C3CC3)nn2)C[C@@H]1c1ccc(Cl)cc1,.,21%
CC(C)(C)c1ccc(S(=O)(=O)/C=C\C#N)cc1,35µM*,16µM*
COC(=O)C1=C(C)N(Cc2ccccc2)C(=NCC2CC2)NC1c1ccccc1 (centres undefined),-12%[8.59 µM],-1%[8.59 µM]
O=S1(=O)CCSCCN1Cc1cc(F)ccc1Br,55%,23%
CCCC(=O)O[C@]1(C(=O)CCl)[C@@H](C)C[C@H]2[C@@H]3CCC4=CC(=O)C=C[C@]4(C)[C@@]3(F)C(=O)C[C@@]21C,?,7.9µM*
CC(=O)OC1CC2C(C)(C)C=CC(=O)[C@@]2(C)C2CC[C@@]3(C)C(c4ccoc4)OC(=O)C4OC43[C@]12C (some centres undefined),18%,8%
CC(=O)OC[C@H]1O[C@@H](ON=CC[C@@H]2C=C[C@@H](OC(C)=O)[C@@H](COC(C)=O)O2)[C@@H](OC(C)=O)[C@@H](OC(C)=O)[C@@H]1OC(C)=O,-11%[8.59 µM],-12%[8.59 µM]
COC(=O)c1ccccc1-c1cc(C)cc2c1OC(CNC(=O)c1ccn(C)n1)C2 (centres undefined),0%,?
C[C@@H]1CNCCN1S(=O)(=O)c1cccc2cnccc12,5%,-25%
COCC=CC1=CC2=CC(=O)C(C)(OC(=O)c3cnc4ccccc4n3)C(=O)C2=CN1CC(C)C (centres undefined),7%[8.59 µM],7%[8.59 µM]
c1ccc(Nc2ncc(-c3ccccc3)o2)cc1,5µM*,-41%
COC(=O)CC=C[C@@H](C)[C@@H](C=NOC[C@@H](O)COCc1ccco1)OC,3%[8.59 µM],-14%[8.59 µM]
CSC[C@H]1CN(Cc2ccccc2)C(=O)[C@H]1CC(=O)Nc1ccc(Br)cc1,-27%,-22%
COc1ccc([C@]23Cc4c(ccc5ccccc45)[C@H](O2)c2c(cc(-c4ccccc4)oc2=O)O3)cc1,25%[8.59 µM],40%[8.59 µM]
COc1ccccc1C1CN(Cc2cccc(C)n2)Cc2ccccc2O1 (centres undefined),7.1µM*,5.6µM*
COc1ccc(C[C@H]2NC[C@H](O)[C@H]2OC(C)=O)cc1,3.5e-05µM*,?
COC1C(O)C(OC2CC[C@]3(C=O)C4C(OC(C)=O)C[C@@]5(C)C(C6=CC(=O)OC6)CC[C@]5(O)C4CC[C@]3(O)C2)OC(C)C1OC(C)=O (some centres undefined),0%,-13%
COC(=O)C1=C(C(=O)OC)[C@@H]2N(CC=C(C)C)c3ccccc3[C@@]23CCC(=O)N(Cc2cccc(C(F)(F)F)c2)C3=N1,2%[8.59 µM],-28%[8.59 µM]
O=C(OCc1cn([C@H]2C[C@H](c3ccc(Cl)cc3)N(C(=O)C3CCCCC3)C[C@H]2O)nn1)c1ccccc1,-2%,?
Fc1ccccc1-c1nc(-c2ccccc2)oc1NCc1ccccc1,-32%[8.59 µM],1%[8.59 µM]
COCOCCn1cc(CN2CCS(=O)(=O)N(Cc3ccc(-c4ccc(F)cc4)cc3)C(C)C2=O)nn1 (centres undefined),-17%,24%
O=C(c1cccs1)N1C[C@@H](O)[C@@H](n2cc(-c3ccc(F)cc3)nn2)C[C@@H]1c1ccccc1,-26%,-21%
O=C(OCc1cn([C@@H]2CN(C(=O)C3CCCCC3)[C@@H](c3ccc(Cl)cc3)C[C@@H]2O)nn1)c1ccccc1,14%,?
NC[C@H](O)c1ccc(O)c(O)c1,0%,28µM*
Cc1ccccc1OC[C@H](O)CO,0%[17.8 µM],-4%[17.8 µM]
CC(C)=CCN1C(=O)[C@]2(O[C@H](COc3ccccc3)CC3=CCCC32)c2c(Br)cccc21 (some centres undefined),-9%[8.59 µM],-17%[8.59 µM]
CCCCCCCCCCCC[N+](C)(C)Cc1ccccc1,14µM*,20µM*
C[C@@]12C(=O)OC(=O)[C@@]1(C)C1CCC2O1,2µM*,3.5µM*
